Inconclusive results are not listed. Entries that show only a call come without a potency. Active and inactive are the calls of the source. The call rests on the fitted dose curve; in most records, active means well fitted cell-killing curve with a large enough effect in the repeat runs; inconclusive means weak or mixed curves; inactive means no such curve, though single readings can be large or run the other way.

The first assay is described as follows: qHTS assay for identifying genotoxic compounds that show differential cytotoxicity against isogenic chicken DT40 cell lines with known DNA damage response pathways - Rad54/Ku70 mutant cell line (AID 743015). Further: nearly all actives have a fitted effect of over 60% in size. Further: potency means the concentration at half of the fitted maximal effect. Particulars: DT40 Rad54/Ku70 mutant viability, CellTiter-Glo, 40 h; series mostly up to 66.8 µM. (Quantitative high-throughput screening tests each substance at several concentrations.)
On to `CCN1C(=O)NC(c2ccccc2)C1=O` (configuration not stated), for which the Potency result is “inactive”.
Take `CCN(CC)CCC(=O)N1c2ccccc2Sc2ccc(C(F)(F)F)cc21`: the Potency is 8.41 µM (active).
With `CCOC(=O)[C@@H](N)CS`, the Potency entry was “inactive”.
For the compound `C[Se]CCC(N)C(=O)O` (configuration not stated), the Potency result is “inactive”.
Still for that read-out and setting: the value for `O=[n+]1ccn([O-])c2ccccc21` was “inactive”.
Same read-out and setting: as for `CCCOc1cc(N)ccc1C(=O)OCCN(CC)CC`, the entry is “inactive”; as for `NC(=O)Oc1ccc(Cc2ccccc2)cc1`, “inactive”; as for `CC(C)CCC[C@@H](C)[C@H]1CC(=O)C2=C3CC[C@H]4C[C@@H](O)CC[C@]4(C)[C@H]3CC[C@@]21C`, 0.841 µM (active).
As for `CC1C(=O)CC2C3(C)CCC2(C(C)C(=O)O)C(=O)C13` (configuration not stated), the Potency result was “inactive”.
As to `CN(C)CCC=C1c2ccccc2C(C)(C)c2ccccc21`, the Potency is 13.3 µM (active).
On to `CCC(CN)CC(C)CCNCC(O)CNCC(C)CC(CC)CN` (configuration not stated), for which the Potency entry is “inactive”.
In the case of `C[C@H]1[C@@H](OC(=O)CCC(=O)O)O[C@@H]2OC3(C)CC[C@H]4[C@H](C)CC[C@@H]1[C@@]24OO3`, the Potency was 0.119 µM (active).
Turning to `O=C(/C=C/c1cccc(F)c1)NC1CC1`, the Potency entry is “inactive”.
For the compound `OCC(O)COc1ccc(Cl)cc1` (configuration not stated), the Potency result was “inactive”.
`CCC(=O)c1ccc2c(c1)N(CCCN1CCN(CCO)CC1)c1ccccc1S2`: the Potency was 4.22 µM (active).
As for `O=P(O)(O)C(Sc1ccc(Cl)cc1)P(=O)(O)O`, the Potency result is “inactive”.
Same read-out and setting: as for `C[C@@H](O)[C@H]1C(=O)N2C(C(=O)[O-])=C(SC3Cn4cnc[n+]4C3)[C@H](C)[C@H]12` (some centres not stated), the entry is “inactive”; as for `CC(C)(C)C1(O)CCN2CC3c4ccccc4CCc4cccc(c43)C2C1` (configuration not stated), 11.9 µM (active); as for `N[C@@H](C(=O)N[C@@H]1C(=O)N2C(C(=O)O)=C(CSc3cn[nH]n3)CS[C@H]12)c1ccc(O)cc1`, “inactive”.
Take `C#C[C@]1(O)CC[C@H]2[C@@H]3CCC4=C/C(=N/O)CC[C@@H]4[C@H]3CC[C@@]21CC`: the Potency is 21.1 µM (active).
As for `CCOC(=O)CN[C@@H](C(=O)N1CC[C@H]1C(=O)NCc1ccc(/C(N)=N/O)cc1)C1CCCCC1`, the Potency result is “inactive”.

Another assay can be described thus: qHTS assay to identify small molecule antagonists of the androgen receptor (AR) signaling pathway - cell viability counter screen (AID 743033; further: nearly all actives have a fitted effect of over 45% in size). The following applies: AR-bla HEK293 viability, CellTiter-Glo luminescence, 16 h; series mostly up to 58.5 µM.
Regarding `CS(=O)(=O)OCC(O)C(O)COS(C)(=O)=O` (configuration not stated), the Potency entry was “inactive”.
The same measure, in the same setting: the value for `CCC(Cc1c(I)cc(I)c(O)c1I)C(=O)O` (configuration not stated) was “inactive”; that for `CC(CN(C)C)CN1c2ccccc2S(=O)(=O)c2ccccc21` (configuration not stated) was “inactive”; that for `S=C=Nc1ccc(N=C=S)cc1` was “inactive”.
With `N[C@H](CCC(=O)O)C(=O)O`, the Potency result was “inactive”.
For the compound `CCC(C)[C@H]1O[C@]2(C=C[C@@H]1C)C[C@@H]1C[C@@H](C/C=C(\C)[C@@H](O[C@H]3C[C@H](OC)[C@@H](O[C@H]4C[C@H](OC)[C@H](NC(C)=O)[C@H](C)O4)[C@H](C)O3)[C@@H](C)/C=C/C=C3\CO[C@@H]4[C@H](O)C(C)=C[C@@H](C(=O)O1)[C@]34O)O2` (some centres not stated), the Potency entry is “inactive”.
On the same count and under the same terms, as for `CN1CCCC(CN2c3ccccc3Sc3ccccc32)C1` (configuration not stated), the entry is “inactive”; as for `CCCC(=O)Nc1ncnc2c1ncn2[C@@H]1O[C@@H]2COP(=O)(O)O[C@H]2[C@H]1OC(=O)CCC`, “inactive”; as for `O=P(O)(O)OC[C@H]1O[C@](O)(COP(=O)(O)O)[C@@H](O)[C@@H]1O`, “inactive”.
Same read-out and setting: the value for `COc1cc2c(cc1OC)[C@@H](c1ccccc1)CN(C)CC2` was “inactive”.
Turning to `CCN(CC)CCC(=O)N1c2ccccc2Sc2ccc(Cl)cc21`, the Potency entry was “inactive”.
Take `NCCCC[C@H](N)C(=O)O`: the Potency result is “inactive”.
Regarding `CCCC(=O)N1CCCN(c2nc(N)c3cc(OC)c(OC)cc3n2)CC1`, the Potency result is “inactive”.
In the case of `CCN1C(=O)NC(c2ccccc2)C1=O` (configuration not stated), the Potency entry is “inactive”.
The same measure, in the same setting: as for `CCN(CC)CCC(=O)N1c2ccccc2Sc2ccc(C(F)(F)F)cc21`, the entry is “inactive”; as for `CCOC(=O)[C@@H](N)CS`, “inactive”.
Same read-out and setting: the value for `C[Se]CCC(N)C(=O)O` (configuration not stated) was “inactive”.
As for `O=[n+]1ccn([O-])c2ccccc21`, the Potency entry is “inactive”.
In the case of `CCCOc1cc(N)ccc1C(=O)OCCN(CC)CC`, the Potency result is “inactive”.
Turning to `NC(=O)Oc1ccc(Cc2ccccc2)cc1`, the Potency result was “inactive”.
For the compound `CC(C)CCC[C@@H](C)[C@H]1CC(=O)C2=C3CC[C@H]4C[C@@H](O)CC[C@]4(C)[C@H]3CC[C@@]21C`, the Potency result is “inactive”.
As for `CC1C(=O)CC2C3(C)CCC2(C(C)C(=O)O)C(=O)C13` (configuration not stated), the Potency result was “inactive”.
For the compound `CCC(CN)CC(C)CCNCC(O)CNCC(C)CC(CC)CN` (configuration not stated), the Potency entry was “inactive”.
In the case of `O=C(/C=C/c1cccc(F)c1)NC1CC1`, the Potency result is “inactive”.
In the case of `OCC(O)COc1ccc(Cl)cc1` (configuration not stated), the Potency entry is “inactive”.
For the compound `O=P(O)(O)C(Sc1ccc(Cl)cc1)P(=O)(O)O`, the Potency entry is “inactive”.
Consider `C[C@@H](O)[C@H]1C(=O)N2C(C(=O)[O-])=C(SC3Cn4cnc[n+]4C3)[C@H](C)[C@H]12` (some centres not stated), for which the Potency result was “inactive”.
As for `CC(C)(C)C1(O)CCN2CC3c4ccccc4CCc4cccc(c43)C2C1` (configuration not stated), the Potency entry was “inactive”.
On the same count and under the same terms, the value for `N[C@@H](C(=O)N[C@@H]1C(=O)N2C(C(=O)O)=C(CSc3cn[nH]n3)CS[C@H]12)c1ccc(O)cc1` was “inactive”.
Regarding `C#C[C@]1(O)CC[C@H]2[C@@H]3CCC4=C/C(=N/O)CC[C@@H]4[C@H]3CC[C@@]21CC`, the Potency entry is “inactive”.
Turning to `CCOC(=O)CN[C@@H](C(=O)N1CC[C@H]1C(=O)NCc1ccc(/C(N)=N/O)cc1)C1CCCCC1`, the Potency result was “inactive”.

These data come from PubChem BioAssay (Tox21).
